# Laboratory results: PubChem BioAssay (NCATS)
# Results filed as inconclusive are left out. A number with no mark means an inactive call. Calls of active or inactive are those of the source. Calls come from the whole dose curve; as a rule, active = well fitted cell-killing curve with a large enough effect; inconclusive = small, poorly fitted or top-dose-only effect, or effect the other way; inactive = no such curve, though single readings can be large or run the other way.
# Test: Quantitative High-Throughput drug screen in 47 multiple myeloma cell lines against the NCATS MIPE library collection: ARP1_JJKsccF8 cell viability assay (AID 1918928; note: nearly all actives have a fitted effect of over 40% in size)
# Settings: ARP1 myeloma cells viability, CellTiter-Glo ATP, 48 h; series mostly up to 45.8 µM; viability: at the top concentration
# How it was run: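 Myeloma cells at 500 per well in 1536-well format treated with MIPE 4.0 library by pin transfer for 48 h at 37C, 5% CO2. Viability from ATP luminescence (CellTiter-Glo), normalized to DMSO (100%) and media-only (0%) wells.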
# Potency is the fitted concentration of half-maximal effect.
Compound,viability,Potency
CC(C)(O)C(=O)Nc1ccc([N+](=O)[O-])c(C(F)(F)F)c1,80.2%,–
CN1CCN(c2ccc([N+](=O)[O-])c3no[n+]([O-])c23)CC1,–,9.35 µM (active)
COC[C@H]1OC(=O)c2coc3c2[C@@]1(C)C1=C(C3=O)[C@@H]2CC[C@H](O)[C@@]2(C)C[C@@H]1OC(C)=O,–,0.332 µM (active)
C[C@H]1CCCC=CC2C[C@H](O)C[C@@H]2[C@H](O)C=CC(=O)O1 (stereo not given in full),6.3%,–
C[C@](O)(COc1ccc(C#N)cc1)C(=O)Nc1ccc(C#N)c(C(F)(F)F)c1,82.2%,–
Cc1c(C(=O)c2cccc3ccccc23)c2cccc3c2n1[C@H](CN1CCOCC1)CO3,–,26.4 µM (active)

# Test: Quantitative High-Throughput drug screen in 47 multiple myeloma cell lines against the NCATS MIPE library collection: ARD_JJKsccE7 cell viability assay (AID 1918929)
# Settings: ARD myeloma cell line viability, CellTiter-Glo, 48 h; series mostly up to 45.8 µM; viability: at the top concentration
# How it was run: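 We plated 500 myeloma cells per well, pinned in MIPE 4.0 compounds, and incubated for 48 hours at 37C. ATP was then quantified with CellTiter-Glo, with DMSO and media-only wells defining 100% and 0%.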
Compound,viability,Potency
c1ccc(CCCN2CCN(CCOC(c3ccccc3)c3ccccc3)CC2)cc1,110%,–
N=c1c2c(-c3ccccc3)c(-c3ccccc3)n(Cc3ccccc3)c2ncn1C1CCC(O)CC1 (stereo not given),–,8.33 µM (active)
CC(=O)Nc1ccc(OC[C@](C)(O)C(=O)Nc2ccc([N+](=O)[O-])c(C(F)(F)F)c2)cc1,120%,–
CC(C)(O)C(=O)Nc1ccc([N+](=O)[O-])c(C(F)(F)F)c1,–,23.5 µM (active)
CCCC[N+]1(C)[C@H]2CC(OC(=O)[C@H](CO)c3ccccc3)C[C@H]1[C@H]1O[C@H]12 (stereo not given in full),122%,–
COC1=C[C@@H]2[C@@H]3Cc4ccc(OC)c(O)c4[C@]2(CCN3C)CC1=O,–,6.62 µM (active)
Clc1ccccc1C(c1ccccc1)(c1ccccc1)n1cccn1,134%,–
CCNC(=O)CC1N=C(c2ccc(Cl)cc2)c2cc(OC)ccc2-n2c(C)nnc21 (stereo not given),–,13.2 µM (active)
CCCCCC[C@H]1C(=O)O[C@H](C)[C@H](NC(=O)c2cccc(NC=O)c2O)C(=O)O[C@@H](C)[C@@H]1OC(=O)CC(C)C,–,0.372 µM (active)
N#C[C@H](O[C@@H]1O[C@H](CO[C@@H]2O[C@H](CO)[C@H](O)[C@H](O)[C@H]2O)[C@H](O)[C@H](O)[C@H]1O)c1ccccc1,–,5.9 µM (active)
CN1CCN(c2ccc([N+](=O)[O-])c3no[n+]([O-])c23)CC1,–,23.5 µM (active)
c1cc2c(cc1[C@H]1OC[C@H]3[C@H]1CO[C@H]3c1ccc3c(c1)OCO3)OCO2,92.7%,–
COC[C@H]1OC(=O)c2coc3c2[C@@]1(C)C1=C(C3=O)[C@@H]2CC[C@H](O)[C@@]2(C)C[C@@H]1OC(C)=O,–,6.62 µM (active)
C[C@]12Cc3cn[nH]c3C[C@@H]1CC[C@@H]1[C@H]2CC[C@@]2(C)[C@H]1CC[C@]2(C)O,97.4%,–
COc1ccc(C(=O)c2c(C)n(CCN3CCOCC3)c3cc(I)ccc23)cc1,–,18.7 µM (active)
O=C(N[C@@H](COc1ccc2[nH]c(=O)[nH]c2c1)c1ccccc1)c1cccn(Cc2ccc(F)c(F)c2)c1=O,–,18.7 µM (active)
C=C[C@@H]1CN2CCC1C[C@H]2[C@H](O)c1ccnc2ccccc12 (stereo not given in full),138%,–
CC[C@H]1C=CC=CC[C@@H](C)[C@H](O)[C@@](C)(O)C(=O)[C@@H](C)[C@H](O)[C@@H](C)C(=O)[C@@H](C)[C@H](O)[C@@H](C)C=CC(=O)O[C@@H]2[C@@H](C)[C@H](CC1)O[C@]1(CC[C@H](C)[C@H](C[C@@H](C)O)O1)[C@H]2C,–,0.001 µM (active)
C[C@]12CC[C@H]3[C@@H](CCC4=CC(=O)CC[C@@]43C)[C@H]1CC[C@H]2O,96.6%,–

# Test: Quantitative High-Throughput drug screen in 47 multiple myeloma cell lines against the NCATS MIPE library collection: Karpas620_DSMZ cell viability assay (AID 1918959); note: nearly all actives have a fitted effect of over 30% in size
# Settings: Karpas620 myeloma viability, CellTiter-Glo ATP luminescence, 48 h; series mostly up to 45.8 µM; viability (% of DMSO): at the top concentration
# How it was run: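 CellTiter-Glo luminescence (ATP) after 48 h compound exposure, 37C/5% CO2; 500 cells/well; MIPE 4.0 approved/investigational drugs pinned in; DMSO = 100%, media only = 0% viability.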
Compound,viability (% of DMSO),Potency
c1ccc(CCCN2CCN(CCOC(c3ccccc3)c3ccccc3)CC2)cc1,101%,–
N=c1c2c(-c3ccccc3)c(-c3ccccc3)n(Cc3ccccc3)c2ncn1C1CCC(O)CC1 (stereo not given),–,9.35 µM (active)
O=C1CCC[C@@H]2[C@H]3CCCN4CCC[C@@H](CN12)[C@@H]34,95.6%,–
CC(=O)Nc1ccc(OC[C@](C)(O)C(=O)Nc2ccc([N+](=O)[O-])c(C(F)(F)F)c2)cc1,108%,–
CC(C)(O)C(=O)Nc1ccc([N+](=O)[O-])c(C(F)(F)F)c1,–,18.7 µM (active)
CCCC[N+]1(C)[C@H]2CC(OC(=O)[C@H](CO)c3ccccc3)C[C@H]1[C@H]1O[C@H]12 (stereo not given in full),112%,–
COC1=C[C@@H]2[C@@H]3Cc4ccc(OC)c(O)c4[C@]2(CCN3C)CC1=O,–,20.9 µM (active)
C=C1C[C@H]2[C@H]3CCC(=O)[C@@]3(C)CC[C@@H]2[C@@]2(C)C=CC(=O)C=C12,–,23.5 µM (active)
Clc1ccccc1C(c1ccccc1)(c1ccccc1)n1cccn1,119%,–
CN[C@@H]1Cc2cccc3[nH]c(=O)n(c23)C1,109%,–
CCCCCC[C@H]1C(=O)O[C@H](C)[C@H](NC(=O)c2cccc(NC=O)c2O)C(=O)O[C@@H](C)[C@@H]1OC(=O)CC(C)C,–,0.935 µM (active)
CC=C(C)C(=O)O[C@H]1C(C)=C2[C@@H]3OC(=O)[C@@](C)(O)[C@@]3(O)[C@@H](OC(=O)CCC)C[C@](C)(OC(C)=O)[C@@H]2[C@@H]1OC(=O)CCCCCCC,124%,–
N#C[C@H](O[C@@H]1O[C@H](CO[C@@H]2O[C@H](CO)[C@H](O)[C@H](O)[C@H]2O)[C@H](O)[C@H](O)[C@H]1O)c1ccccc1,–,9.35 µM (active)
CN1CCN(c2ccc([N+](=O)[O-])c3no[n+]([O-])c23)CC1,–,20.9 µM (active)
CC1=NN=C(c2ccc(N)cc2)c2cc3c(cc2C1)OCO3,–,20.9 µM (active)
C[C@]12CC[C@H]3[C@@H](CCC4=CC(=O)CC[C@@]43C)[C@H]1CC[C@H]2OC(=O)CCC1CCCC1,100%,–
c1cc2c(cc1[C@H]1OC[C@H]3[C@H]1CO[C@H]3c1ccc3c(c1)OCO3)OCO2,89.8%,–
O=[N+]([O-])c1ncc[nH]1,84.1%,–
COC[C@H]1OC(=O)c2coc3c2[C@@]1(C)C1=C(C3=O)[C@@H]2CC[C@H](O)[C@@]2(C)C[C@@H]1OC(C)=O,–,3.72 µM (active)
C[C@]12Cc3cn[nH]c3C[C@@H]1CC[C@@H]1[C@H]2CC[C@@]2(C)[C@H]1CC[C@]2(C)O,100%,–
O=C(NCC1CCOCC1)c1cnc(Nc2ccc(Cl)cc2Cl)nc1C(F)(F)F,–,5.26 µM (active)
COc1ccc(C(=O)c2c(C)n(CCN3CCOCC3)c3cc(I)ccc23)cc1,–,18.7 µM (active)
CC(O)=C(C#N)C(=O)Nc1cc(Br)ccc1Br,–,5.26 µM (active)
C[C@]12CC[C@@H]3[C@@H](CCC4=CC(=O)CC[C@@H]43)[C@@H]1CC[C@@H]2OC(=O)CCc1ccccc1,129%,–
C=C[C@@H]1CN2CCC1C[C@H]2[C@H](O)c1ccnc2ccccc12 (stereo not given in full),104%,–
CC(C)[C@H]1C(=O)N[C@H](CO)Cc2c[nH]c3cccc(c23)N1C,96.8%,–
CC[C@H]1C=CC=CC[C@@H](C)[C@H](O)[C@@](C)(O)C(=O)[C@@H](C)[C@H](O)[C@@H](C)C(=O)[C@@H](C)[C@H](O)[C@@H](C)C=CC(=O)O[C@@H]2[C@@H](C)[C@H](CC1)O[C@]1(CC[C@H](C)[C@H](C[C@@H](C)O)O1)[C@H]2C,–,0.001 µM (active)
Cc1c(C(=O)c2cccc3ccccc23)c2cccc3c2n1[C@H](CN1CCOCC1)CO3,–,8.33 µM (active)
C[C@]12CC[C@H]3[C@@H](CCC4=CC(=O)CC[C@@]43C)[C@H]1CC[C@H]2O,96.6%,–
C[C@]12CC[C@H](O)CC1=CC[C@H]1[C@H]3CCC(=O)[C@@]3(C)CC[C@@H]12,–,16.6 µM (active)
